A number with no mark means an inactive call. No rule for the calls is given here.
Target: CD276, Q5ZPR3
Sequence (Q5ZPR3 whole entry): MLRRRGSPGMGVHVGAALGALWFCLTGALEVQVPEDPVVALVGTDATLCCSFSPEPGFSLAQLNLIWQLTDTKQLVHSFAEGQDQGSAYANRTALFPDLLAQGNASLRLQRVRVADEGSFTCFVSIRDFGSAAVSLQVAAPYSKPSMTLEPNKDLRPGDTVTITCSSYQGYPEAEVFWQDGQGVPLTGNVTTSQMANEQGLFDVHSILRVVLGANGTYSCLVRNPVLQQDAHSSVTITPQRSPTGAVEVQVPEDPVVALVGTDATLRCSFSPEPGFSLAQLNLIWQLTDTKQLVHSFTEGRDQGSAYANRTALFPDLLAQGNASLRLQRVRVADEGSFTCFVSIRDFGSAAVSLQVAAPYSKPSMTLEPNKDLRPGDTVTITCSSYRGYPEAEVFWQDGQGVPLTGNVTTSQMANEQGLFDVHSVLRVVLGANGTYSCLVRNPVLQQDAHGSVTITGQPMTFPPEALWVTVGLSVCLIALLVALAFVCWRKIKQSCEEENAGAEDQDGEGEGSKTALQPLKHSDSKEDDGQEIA

Row | Binder | binding in a display sort
1 | design_488_244881a1-ba0c-4c08-ad9c-1f64cf93580a_165_dldesign_0_cycle1_af2pred (protein) MTPADQLIELARAIVEQAKASDPETAAVNAAGAEAAAGALRNYAAANPETGPKAEAAAKEAEAAAKAIKAAVAAAK | not found
2 | design_487_778f5c6d-c470-43b8-8f82-464af6177e08_1334_dldesign_0_cycle1_af2pred (protein) AGGYAVLAQNTLARARALAAQGPAALPEIEAQARILQQVAEAAAQAGDAEGAATAAANAEQARALAEEARRA | not found
3 | design_487_778f5c6d-c470-43b8-8f82-464af6177e08_1544_dldesign_0_cycle1_af2pred (protein) AALQQANAALKAAQSLVDHVKKNPEFSPESIIKVADVAIELAKQAEEEAAKADPEVAKKAKEAKEEAEKIKKEAA | not found
4 | design_488_244881a1-ba0c-4c08-ad9c-1f64cf93580a_123_dldesign_0_cycle1_af2pred (protein) GGEEEGEELLERGREAAEEIARLPLSETERLARLTGEALEYAREAARVAGGEKAREILTAISRAHAASVA | not found
5 | design_487_778f5c6d-c470-43b8-8f82-464af6177e08_2307_dldesign_0_cycle1_af2pred (protein) AAEAEEEAKKLAEEAAKLVAAVDPSIAEEVAKALELGNLAQVKTMLVLAQSAYESTDPAARALALANLRTVAAQAIARAA | not found
6 | design_487_778f5c6d-c470-43b8-8f82-464af6177e08_1348_dldesign_0_cycle1_af2pred (protein) AEKKREEAKKLVEEAKKLAEKGDFEKAVEKLREAVALDPSVIGEALEAVKVIAEKNPAAAPAASLAIIRAAQEA | not found
7 | design_487_778f5c6d-c470-43b8-8f82-464af6177e08_1129_dldesign_0_cycle1_af2pred (protein) AEELRERMKKSADGAIEVINDLTAYGIAHPEHAALARAALTGLGTNMIAAAAANPVSKELAEKLAAALTAATAAIDAA | not found
8 | design_488_244881a1-ba0c-4c08-ad9c-1f64cf93580a_204_dldesign_0_cycle1_af2pred (protein) LAATRAAANAVLTRASKLNLQAVADPALAEVAALANQAIALALAGLADPATLAADTAAAAAVLDQAEALAKLVA | not found
9 | design_487_778f5c6d-c470-43b8-8f82-464af6177e08_978_dldesign_0_cycle1_af2pred (protein) KSPTEQVAEYAAKVRAKAPKGEEIARLLFSYNAAYQADPAKGKEKEKELKALAKENPEAKEYVEAAVAAVKA | not found
10 | design_487_778f5c6d-c470-43b8-8f82-464af6177e08_749_dldesign_0_cycle1_af2pred (protein) GAEEALLAEARALLARAQGLLIEAAKQLKTDPAAAIKLAEEAKKLAEKAKELAKKLGRRGPGLQAMADAVIDSAKALKAQAEAAL | not found
11 | design_487_778f5c6d-c470-43b8-8f82-464af6177e08_1159_dldesign_0_cycle1_af2pred (protein) DTAAALAAAAAAAAALAKADPALAPAALAITQANLAAILDLAEETKAANPEVPAAVGETFNTAITTASTAYATALKLAQ | not found
12 | design_487_778f5c6d-c470-43b8-8f82-464af6177e08_1347_dldesign_0_cycle1_af2pred (protein) AAEAETQAALAQLQATMHELMRIAAQALALGDAELAQEALEAVVKGQEGLADPSIVKATAEEVSAARERLRARVEALRAA | not found
13 | design_487_778f5c6d-c470-43b8-8f82-464af6177e08_1484_dldesign_0_cycle1_af2pred (protein) SRLEELRRRRDEYVAQLEVAIAELEELSKRAVTEEARRAAEEARALVEEGDKDPERGANIVGRALVQAQAALARARRLNEAA | not found
14 | design_487_778f5c6d-c470-43b8-8f82-464af6177e08_1099_dldesign_0_cycle1_af2pred (protein) AAEEVAKKFAKAVLRIALKQIDENAADPELVKKIADNAVKLLNSLSDGAAVAKAEAEKIKAHAEATIAKAKAAKA | not found
15 | design_488_244881a1-ba0c-4c08-ad9c-1f64cf93580a_236_dldesign_0_cycle1_af2pred (protein) PVERAIRLAEGAITFLEGLIVARKDGNAAGAAAYAQAAKTLLEELAKLLPGEIAKEATEAAKLAADPATAEKALALAKKILERIKKE | not found
16 | design_487_778f5c6d-c470-43b8-8f82-464af6177e08_1892_dldesign_0_cycle1_af2pred (protein) AAQALLAQANAALGQLLDLAAEASASSPEEAARATAQMRETAAAAQAAAAAAAAQDPAIAPQAQAIAASAAALARNAEELVAAR | not found
17 | design_487_778f5c6d-c470-43b8-8f82-464af6177e08_1924_dldesign_0_cycle1_af2pred (protein) MEKETEELLKKAKELIEKAKELAKEVLKKDPISGRGIQAAVKSAEELLKRGIEGEDSLRYAKQALELAKVALEMAKATLAA | not found
18 | design_487_778f5c6d-c470-43b8-8f82-464af6177e08_1130_dldesign_0_cycle1_af2pred (protein) MTTEETARQQRENVEQVGRVAGLPEQAAELARAMEERAIREGLSNEEIIAEASRLSAQINRQALAAAQAA | not found
19 | design_487_778f5c6d-c470-43b8-8f82-464af6177e08_901_dldesign_0_cycle1_af2pred (protein) DELEKKIKEELEKAKEYLKKGKELFEAGKYKEAAAEFEKAIEYASKAMELAAEAGPKYNKYGVEASKVANEAYKLRQQALAK | not found
20 | design_487_778f5c6d-c470-43b8-8f82-464af6177e08_1277_dldesign_0_cycle1_af2pred (protein) EKEEAKKKAEELLKEIKKLAKEAAASDAETANKYLAKAVETAKELYELAKKIGEEGKELAKEANAALAAAAKAAMDKVQ | not found

Row | Binder | binding in a display sort
21 | design_487_778f5c6d-c470-43b8-8f82-464af6177e08_920_dldesign_0_cycle1_af2pred (protein) ESVREAARKVKELAEALAAQAKAAGDEEAAKLAEEAAKLAEEAEKKAEEDPEEAKRLIVEALRLLNRAFALLVAAS | not found
22 | design_487_778f5c6d-c470-43b8-8f82-464af6177e08_1035_dldesign_0_cycle1_af2pred (protein) VEEIVERVNAALARATRAALAGGPEAAARTAELMRRAAEAVRLAREDPEAGKKIADEVEAEVDALLAAVA | not found
23 | design_487_778f5c6d-c470-43b8-8f82-464af6177e08_1930_dldesign_0_cycle1_af2pred (protein) AQAAADAAEALSELAIKFSKLAKKISPEAAAYFARAAGYFLRASGILRAGGDAAAAAAALAKGLALFLLGLAILKKVLS | not found
24 | design_487_778f5c6d-c470-43b8-8f82-464af6177e08_1105_dldesign_0_cycle1_af2pred (protein) AAQLALARATLIAAADSLERLAAQAGPAYAPVAAEAAALRAAAEAGTLTADEANAALGRLLDQMEAISAEIR | not found
25 | design_487_778f5c6d-c470-43b8-8f82-464af6177e08_1381_dldesign_0_cycle1_af2pred (protein) MVEKAIEMVEKATKEAAARAPAKAEEIKKLGEKFKKEVEYLGKLNPESGLVMARGAVGALKDIADKEAKA | not found
26 | design_487_778f5c6d-c470-43b8-8f82-464af6177e08_2068_dldesign_0_cycle1_af2pred (protein) AAAEAAAAAEAQEKAKEAAEKAVENIDDPELAEKYAEEAGKALLAGADLEEVLTYANSLNPEVARLIARAYARLGAAAVRA | not found
27 | design_487_778f5c6d-c470-43b8-8f82-464af6177e08_1978_dldesign_0_cycle1_af2pred (protein) AKEKAIEEITALRELAVKAAEEVGKEEEKEKIKELTEKAIEALDNPEESARLITKAAAIAVEVAPEKAAQIRRLASAAIQAALAT | not found
28 | design_488_244881a1-ba0c-4c08-ad9c-1f64cf93580a_114_dldesign_0_cycle1_af2pred (protein) AAAALAGEVSAELVEIVGEAARVLGEAERLGDAEVVALAREARALANKALAALAAGDVEKAVEYAKKAREKLEEARRRLEEVKRR | not found
29 | design_487_778f5c6d-c470-43b8-8f82-464af6177e08_620_dldesign_0_cycle1_af2pred (protein) GAKSKALQKLFQQANELHKLAIAAKKPEAKKIYNEAAGTALDFAEKAQAGGDEEAEKLAKEAEKIAKEAKEKALAIE | not found
30 | design_487_778f5c6d-c470-43b8-8f82-464af6177e08_816_dldesign_0_cycle1_af2pred (protein) GSMEELAKLRAEAEEKLAAAQAVVERPAETVTLEELNAALAQAVEAARLFQEVGDRELLAEAFRVAATLAARAVEVAA | not found
31 | design_487_778f5c6d-c470-43b8-8f82-464af6177e08_1499_dldesign_0_cycle1_af2pred (protein) DEAELLEAINRAGRETRERLLALGESEAEATRAASAVQVVGYAALTGNAEAEAIGMASLATVGKGRPVAVAAAEEVADRIRAA | not found
32 | design_487_778f5c6d-c470-43b8-8f82-464af6177e08_1639_dldesign_0_cycle1_af2pred (protein) GALAVQTARASAAQAVAAVAAAPAEEAPARVAAAEKLLAVLDGIAEAASPEAGAQIRAIVDAARAAIAATAAAKAAA | not found
33 | design_487_778f5c6d-c470-43b8-8f82-464af6177e08_2394_dldesign_0_cycle1_af2pred (protein) AAEEAERIIEGNRQLGLAIAEGSASKEEMKAKVDEAVEKARKAVEEDPEKGPEYALELFTKTNKEIMLQALAELT | not found
34 | design_487_778f5c6d-c470-43b8-8f82-464af6177e08_2029_dldesign_0_cycle1_af2pred (protein) ATAAEIAARMGAAIKRNALANMDEIAAELADDPELAAKRLAAVVENARKMLEAAGLTPEEVAALVAELEARADELVEANRA | not found
35 | design_487_778f5c6d-c470-43b8-8f82-464af6177e08_1416_dldesign_0_cycle1_af2pred (protein) DEEERKKKAAEIMKKQAEKLKALAAADPANALTYRAAAALFEAAAIETLKDPEKGLKVGEDAVGLMAQVPAVAPEAKAAYEKAKALL | not found
36 | design_487_778f5c6d-c470-43b8-8f82-464af6177e08_718_dldesign_0_cycle1_af2pred (protein) MKKEEAIRALAAAAARAAKLAVDPRTAAVANKALEVVVSAMEEVEASEDEEEAVEIAEKALAEADKLLAEAAKAA | not found
37 | design_487_778f5c6d-c470-43b8-8f82-464af6177e08_1075_dldesign_0_cycle1_af2pred (protein) AAAEEAKKLVKEAKALLKAAEATGNLALAQAALEKALEAIALGAEVNKERPLPVAVEAVRLAGRAYALVRQLTA | not found
38 | design_487_778f5c6d-c470-43b8-8f82-464af6177e08_1117_dldesign_0_cycle1_af2pred (protein) MNVEEAKAQIEALMNRARGYFMRGAALAGTPEGAALNAKGAALLAEAEALAKEAGPEAQKVFAELKAKMDAAVNAVAN | not found
39 | design_488_244881a1-ba0c-4c08-ad9c-1f64cf93580a_302_dldesign_0_cycle1_af2pred (protein) MMAEYEARARELFEKAAASDPETARKIGEEMVKLAKEDVEFGNVAALVAAQVAAESGSPVLRQIQAAIARTVIEQLA | not found
